The results in this text go back to PubChem BioAssay (NCATS).

Each structure is given as a SMILES string. Values joined by “and” are separate entries in the source; they are usually repeats but may differ in a detail not shown here. Identical values can stand only once. Records with an inconclusive call do not appear. Unmarked numbers belong to inactive results. Active and inactive are the calls of the source. Calls follow the shape of the dose curve; as a rule, active = well fitted curve in the direction sought with a large enough effect; inconclusive = small, poorly fitted or top-dose-only effect, or another doubt; inactive = no such curve, though single readings can be large; an effect the other way counts as inactive or inconclusive.

One assay has as its system HaCat. Briefly: Cytotoxic Profiling of Annotated Libraries Using Quantitative High-Throughput Screening (AID 1296008). Also: nearly all actives have a fitted effect of over 60% in size. The settings on record: Five cell lines viability, CellTiter-Glo ATP luminescence, 48-72 h; max response: hits give low values. Put shortly:
(§1)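 Cells exposed to compounds for 48 or 72 hr at 37 degrees Celsius. Viability read as ATP-coupled luminescence with CellTiter-Glo after 10 min at room temperature.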
A general note: ATP-based viability assays read luminescence as a measure of living cells.

Another assay concerns KB-3-1. The description is as above. The settings on record: Five cell lines viability, CellTiter-Glo ATP luminescence, 48-72 h; max response: hits give low values. Put shortly: as §1
The next assay relates to NIH3T3. The description is as above. The settings on record: Five cell lines viability, CellTiter-Glo ATP luminescence, 48-72 h; max response: hits give low values. Put shortly: as §1
The test system of a further assay is MCC-13. In words: qHTS assay to identify novel small-molecules to repurpose for Merkel cell carcinoma treatment (AID 1296009). Also: nearly all actives have a fitted effect of over 60% in size. The note with it: MCC and control cell lines, CellTiter-Glo viability, 72 h; series mostly up to 46 µM. Put shortly:
(§2)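 Cells were treated for 72 hr at 37 degree celsius with compounds in 8- or 11-point dose response. Viability was read by CellTiter-Glo luminescence, normalized to no-cell (cytotoxicity) and DMSO controls.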

The subject of the next assay is MCC-26. The description is as above. The note with it: MCC and control cell lines, CellTiter-Glo viability, 72 h; series mostly up to 46 µM. Put shortly:
as §2

The subject of a further assay is MKL-2. The assay is described as above. The settings on record: MCC and control cell lines, CellTiter-Glo viability, 72 h; series mostly up to 46 µM. Put shortly:
as §2

In the next assay the test system is UISO. The assay is described as above. The settings on record: MCC and control cell lines, CellTiter-Glo viability, 72 h; series mostly up to 46 µM. Put shortly:
as §2

The subject of the next assay is WaGa. The assay is described as above. The settings on record: MCC and control cell lines, CellTiter-Glo viability, 72 h; series mostly up to 46 µM. Put shortly: as §2
Another assay has as its system MKL-1. The description is as above. The note with it: MCC and control cell lines, CellTiter-Glo viability, 72 h; series mostly up to 46 µM. Put shortly: as §2
A further assay concerns CAOV3. Briefly: Primary qHTS to identify gynecologic anti-cancer compounds using libraries of approved drugs and bioactive compounds (AID 1345084). Also: nearly all actives have a fitted effect of over 55% in size. The settings on record: Gynecologic cancer cell panel viability, ATPlite luminescence, 48 h; series mostly up to 57.5 µM. Put shortly: (§3)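 Cell viability after 48 h drug treatment, ATPlite luminescence readout; five doses.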
In general terms: qHTS replaces the single test concentration by a dilution series.

The next assay relates to CASKI. Described as above. The note with it: Gynecologic cancer cell panel viability, ATPlite luminescence, 48 h; series mostly up to 57.5 µM. Put shortly: as §3
In a further assay the test system is Es-2. The description is as above. The note with it: Gynecologic cancer cell panel viability, ATPlite luminescence, 48 h; series mostly up to 57.5 µM. Put shortly: as §3
A further assay concerns OV90. The assay is described as above. The note with it: Gynecologic cancer cell panel viability, ATPlite luminescence, 48 h; series mostly up to 57.5 µM. Put shortly:
as §3

The test system of another assay is C33A. Described as above. The settings on record: Gynecologic cancer cell panel viability, ATPlite luminescence, 48 h; series mostly up to 57.5 µM. Put shortly: as §3
Another assay deals with HeLa. The assay is described as above. The note with it: Gynecologic cancer cell panel viability, ATPlite luminescence, 48 h; series mostly up to 57.5 µM. Put shortly: as §3
The subject of another assay is Hek293T. Described as above. The settings on record: Gynecologic cancer cell panel viability, ATPlite luminescence, 48 h, control line for the selectivity index; series mostly up to 57.5 µM. Put shortly:
as §3

The next assay has as its system JEG-3. Described as above. The note with it: Gynecologic cancer cell panel viability, ATPlite luminescence, 48 h; series mostly up to 57.5 µM. Put shortly:
as §3
% is scaled to controls: 0 for no effect and ±100 for the full control effect; potency is read from the fitted curve at half-maximal effect.

`CC(C)(C)OC(=O)Nc1ccc(-c2cc(C(=O)NCCCCCCC(=O)NO)no2)cc1`: the Potency is 20.9 µM (active) in the assay with HaCat; 8.33 µM (active) with KB-3-1; 14.8 µM (active) in the assay with NIH3T3; 11.8 µM (active) in the assay on MCC-13; 18.7 µM (active) in the assay with MCC-26; 2.96 µM (active) in the assay on MKL-2. The Potency with UISO is 10.5 µM (active); in the assay with WaGa, 3.32 µM (active).
`CC[C@@H]1C(=O)N(C)c2cnc(Nc3ccc(C(=O)NC4CCC(N5CCN(CC6CC6)CC5)CC4)cc3OC)nc2N1C(C)C` (stereo partly specified): the Potency in the assay on HaCat is 0.059 µM (active); in the assay on KB-3-1, 11.8 nM (active) and 4.6 nM (active); with NIH3T3 it was 2.64 µM (active) and 1.46 µM (active) and 1.3 µM (active); in the assay on MCC-13, 0.469 µM (active); with MKL-1 it was 0.0743 µM (active); in the assay with MKL-2 it was 4.18 µM (active). For the same molecule, the Potency in the assay on CAOV3 is 12.6 µM (active); in the assay on CASKI, 17.8 µM (active); in the assay on Es-2, 3.98 µM (active); in the assay on OV90 it was 15.8 µM (active) and 12.6 µM (active).
For the molecule `CCc1cc2c(cc1N1CCC(N3CCOCC3)CC1)C(C)(C)c1[nH]c3cc(C#N)ccc3c1C2=O`, the max response was -16.1% and -0.553% in the assay with HaCat; -32% and 1.82% in the assay on KB-3-1; -45.1% and -2.9% in the assay with NIH3T3. The Potency entry with MCC-13, with MCC-26, with MKL-1, with UISO, in the assay with WaGa and in the assay on C33A was “inactive” each time. Moreover, the Potency entry in the assay with CASKI, with Es-2, in the assay on HeLa, with Hek293T, in the assay on JEG-3 and in the assay with OV90 was “inactive” in each case.
On to `CC(C)c1cnn2c(NCc3ccccc3)cc(N[C@@H](CO)[C@H](O)CO)nc12`, for which the Potency in the assay on HaCat is 469 nM (active) and 4.11 µM (active); in the assay on KB-3-1 it was 0.731 µM (active); in the assay with NIH3T3, 935 nM (active) and 3.66 µM (active); in the assay on MCC-13, 1.66 µM (active); in the assay on MCC-26, 0.743 µM (active); in the assay with MKL-2, 1.05 µM (active). For the same molecule, the Potency in the assay on C33A was 7.08 µM (active); in the assay with CASKI, 4.47 µM (active); in the assay with Es-2 it was 1.58 µM (active); with HeLa it was 2.82 µM (active); in the assay on Hek293T it was 1.41 µM (active).
In the case of `C=CCn1c(=O)c2cnc(Nc3ccc(N4CCN(C)CC4)cc3)nc2n1-c1cccc(C(C)(C)O)n1`, the Potency was 332 nM (active) and 1.64 µM (active) in the assay on HaCat; 0.264 µM (active) with KB-3-1; 469 nM (active) and 1.16 µM (active) with NIH3T3; 6.62 µM (active) with MCC-13; 4.69 µM (active) with MCC-26; 0.662 µM (active) in the assay on MKL-1. The Potency is 3.72 µM (active) in the assay with UISO; 1.41 µM (active) with C33A; 3.55 µM (active) in the assay on CAOV3; 3.16 µM (active) in the assay with CASKI; 1.26 µM (active) in the assay with Es-2; 0.708 µM (active) with HeLa. Further, the figures for the Potency in the assay with Hek293T and in the assay with JEG-3 were 0.631 µM (active) and 3.55 µM (active), respectively.
`NCC(=O)Nc1ccc(-n2nc(C(F)(F)F)cc2-c2ccc3c(ccc4ccccc43)c2)cc1`: the results for the max response in the assay on HaCat and in the assay on NIH3T3 were -18.9% and -0.49%, respectively. Moreover, the Potency in the assay with KB-3-1 is 26.4 µM (active) and 23.1 µM (active). Also, the Potency result with MCC-13, with MCC-26, with MKL-1, in the assay on MKL-2, in the assay on C33A and in the assay on CASKI was “inactive” each time. For the same molecule, the Potency entry in the assay on Es-2 and in the assay on OV90 was “inactive” in each case.
`COc1cc(Nc2ncc(F)c(Nc3ccc4c(n3)N(COP(=O)(O)O)C(=O)C(C)(C)O4)n2)cc(OC)c1OC`: the Potency in the assay on HaCat is 4.69 µM (active) and 4.61 µM (active); in the assay with KB-3-1 it was 4.11 µM (active); with NIH3T3 it was 2.06 µM (active); with CASKI, 17.8 µM (active); in the assay on HeLa, 3.55 µM (active); in the assay on OV90, 12.6 µM (active). For the same molecule, the Potency result with MCC-13, in the assay with MKL-1, in the assay on MKL-2, with UISO and in the assay on WaGa was “inactive” each time.
Regarding `O=C(Nc1cn[nH]c1-c1nc2ccc(CN3CCOCC3)cc2[nH]1)NC1CC1`, the Potency in the assay with HaCat was 2.64 µM (active) and 231 nM (active); in the assay with KB-3-1, 5.9 µM (active) and 4.11 µM (active); in the assay on NIH3T3, 1.48 µM (active) and 1.84 µM (active); in the assay with MCC-13, 0.935 µM (active); in the assay on MCC-26, 1.87 µM (active); with MKL-2, 26.4 µM (active). For the same molecule, the Potency is 8.33 µM (active) in the assay on UISO; 14.1 µM (active) in the assay with C33A; 2 µM (active) with CASKI; 14.1 µM (active) with Es-2; 7.94 µM (active) in the assay with Hek293T; 11.2 µM (active) in the assay on OV90.
Regarding `COc1cccc2nc(-c3cccs3)nc(NN3C(=O)C=C(C)C3=O)c12`, the Potency with HaCat was 23.5 µM (active); in the assay on KB-3-1 it was 5.9 µM (active) and 10.3 µM (active); in the assay with NIH3T3, 1.48 µM (active) and 820 nM (active); with MCC-13, 2.64 µM (active); with MKL-2 it was 0.935 µM (active); in the assay with C33A, 31.6 µM (active). Moreover, the Potency in the assay on CAOV3 was 15.8 µM (active); with Es-2, 2.51 µM (active); in the assay with Hek293T it was 1.41 µM (active). Besides, the Potency result in the assay with MCC-26 was “inactive”.
Turning to `CCN1CCN(Cc2ccc(-c3cc4c(N[C@H](C)c5ccccc5)ncnc4[nH]3)cc2)CC1`, the Potency with HaCat was 1.48 µM (active); with NIH3T3 it was 16.6 µM (active); with MCC-13, 4.18 µM (active); in the assay with MCC-26, 0.743 µM (active); with MKL-2 it was 0.0132 µM (active); in the assay on UISO it was 0.118 µM (active). Further, the Potency in the assay with WaGa is 0.0209 µM (active). The max response with KB-3-1 was -20%.
For the molecule `C=CC(=O)Nc1cccc(Oc2nc(Nc3ccc(N4CCN(C)CC4)cc3)ncc2Cl)c1`, the Potency with HaCat was 1.18 µM (active) and 2.31 µM (active); in the assay on KB-3-1, 2.96 µM (active) and 5.8 µM (active); in the assay with NIH3T3, 3.72 µM (active) and 6.51 µM (active); in the assay with MCC-13 it was 7.43 µM (active); in the assay with MCC-26, 11.8 µM (active); in the assay on MKL-1, 3.32 µM (active). Further, the Potency is 8.33 µM (active) with MKL-2, 10 µM (active) in the assay on CASKI and 7.94 µM (active) in the assay on HeLa. Besides, the Potency entry in the assay with Es-2, with JEG-3 and in the assay on OV90 was “inactive” in each case.
In the case of `CNC(=O)c1ccccc1Nc1nc(Nc2ccc(N3CCOCC3)cc2OC)ncc1Cl`, the Potency was 2.96 µM (active) and 2.31 µM (active) in the assay on HaCat; 2.64 µM (active) and 1.3 µM (active) with KB-3-1; 1.05 µM (active) in the assay on NIH3T3; 1.48 µM (active) in the assay on UISO; 10 µM (active) in the assay with CASKI; 5.01 µM (active) with HeLa. Besides, the Potency in the assay on OV90 was 1 µM (active). In addition, the Potency result in the assay with MKL-2 and with JEG-3 was “inactive” each time.
